Only some compounds are listed: those with a hit (about 9.4% of all), similar ones and a draw of the others.
FLuc modulator – qHTS profiling assay for firefly luciferase inhibitor/activator using purifed enzyme and Km concentrations of substrates (counterscreen for miR-21 project) | Potency, µM (series often up to 57.5 µM), for the others: at the top dose activity change, negative = inhibition, most hits filed as inhibitors | purified FLuc, Km substrates, luminescence inhibition | actives 6.9% (n = 360,000);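 further: plate controls were vehicle for no effect and reference inhibitor for full effect; nearly all actives have a fitted effect of over 55% in size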
Target sequence (P08659 whole entry, looked up): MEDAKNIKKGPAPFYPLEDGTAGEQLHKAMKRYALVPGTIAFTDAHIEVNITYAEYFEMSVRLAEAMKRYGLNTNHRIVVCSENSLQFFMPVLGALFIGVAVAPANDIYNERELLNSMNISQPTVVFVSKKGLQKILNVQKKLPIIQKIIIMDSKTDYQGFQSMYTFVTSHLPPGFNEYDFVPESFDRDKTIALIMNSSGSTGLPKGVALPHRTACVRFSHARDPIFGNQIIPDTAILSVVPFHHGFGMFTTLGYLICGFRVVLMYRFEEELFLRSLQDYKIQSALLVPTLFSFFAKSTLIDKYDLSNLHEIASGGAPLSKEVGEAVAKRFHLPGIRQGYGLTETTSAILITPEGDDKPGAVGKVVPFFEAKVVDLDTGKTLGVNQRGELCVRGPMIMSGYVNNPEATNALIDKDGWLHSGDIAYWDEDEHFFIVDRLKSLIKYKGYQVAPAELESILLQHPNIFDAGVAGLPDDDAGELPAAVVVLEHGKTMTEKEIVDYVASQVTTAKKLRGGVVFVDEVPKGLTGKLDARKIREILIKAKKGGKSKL
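Purified P. pyralis luciferase, 10 nM final, with Km-level 10 uM D-luciferin and 10 uM ATP in 50 mM Tris acetate pH 7.5, 10 mM Mg acetate, 0.01% Tween-20, 0.05% BSA; 6-point qHTS titration about 60 µM downward; luminescence read.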
ELG1 DNA repair – qHTS screen for small molecules that inhibit ELG1-dependent DNA repair in human embryonic kidney (HEK293T) cells expressing luciferase-tagged ELG1. HEK293T ELG1-luciferase reporter, luminescence, 16 h; DNA damage induced by 5-fluorouridine. Potency, µM (top dose mostly 46.1 µM), without a hit: at the top dose activity change, negative = inhibition, usual class: inhibitors. actives 2.3% (n = 330,000). AID 504467, 2011; further: on the % scale 0 is the no-effect control and ±100 the full control effect; nearly all actives have a fitted effect of over 55% in size
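Overnight (16 hr) co-exposure of 2,000 cells/well to 5-fluorouridine and compound at 37 °C preceded detection. Luciferase was quantified via ONE-Glo luminescence; loss of signal denotes inhibition.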
NPC1 promoter act – qHTS Assay for NPC1 Promoter Activators. Huh7 NPC1 promoter luciferase reporter, 24 h. Potency, µM (top dose mostly 9.22 µM), for inactives: top-dose activation, usual class: activators. actives 2.4% (n = 320,000); further: % of control where 0% means no effect; nearly all actives have a fitted effect of over 60% in size
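Cells: Huh7 expressing luciferase under the NPC1 promoter, 1500/well. Seeded 2 h, compound added, incubated 24 h at 37 °C. Luciferase reagent, 10 min ambient, then luminescence.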
ELG1 genotox – qHTS screen for small molecules that induce genotoxicity in human embryonic kidney (HEK293T) cells expressing luciferase-tagged ELG1. HEK293T ELG1-luciferase reporter, luminescence, 16 h. Potency, µM (series often up to 46 µM), inactives show top-dose activity change, positive = activation, actives largely listed as activators. actives 1.3% (n = 330,000); further: % of control where 0% means no effect; nearly all actives have a fitted effect of over 60% in size
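16 hr compound incubation (37 °C, 5% CO2) of HEK293T cells carrying luciferase-tagged ELG1; luciferase then measured by ONE-Glo luminescence after 30 min at RT.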
SMN2 splice enh – qHTS Assay for Enhancers of SMN2 Splice Variant Expression; actives 2.8% (n = 210,000); AID 1458, 2008; HEK293 SMN2-luciferase splicing reporter, luminescence, 30-36 h; Potency, µM (doses to about 46.1 µM), for inactives: top-dose activity change, positive = activation, actives largely listed as activators; further: % of control where 0% means no effect; nearly all actives have a fitted effect of over 55% in size
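HEK293 cells carry an SMN2 […]–luciferase reporter in which exon 7 inclusion puts luciferase in frame. Cells were plated 10-12 h before compound addition, then incubated 30-36 h at 37C. ONE-Glo luminescence was read; sodium butyrate at 4.5 mM final served as control.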
Rab9 prom act – qHTS Assay for Rab9 Promoter Activators. Huh7 Rab9 promoter-luciferase reporter, luminescence, 24 h. Potency, µM (doses to about 9.22 µM), inactives show top-dose activation, negative = inhibition, hits mostly activators. actives 2.8% (n = 320,000). AID 485297, 2010; further: % of control where 0% means no effect; nearly all actives have a fitted effect of over 60% in size
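Stable Rab9-luc Huh7, 1500 cells/well, 2 h settle; cmpd in DMSO, 24 h, 37 °C/5% CO2; luciferase reagent 10 min RT; luminescence.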
Starred values were filed as active, the others as inactive; u = inconclusive; x = no result given; [ ] = dose if it differs, or a comment. The call rests on the fitted dose curve; in most records, active means well fitted curve in the direction sought with a large enough effect; inconclusive means small, poorly fitted or top-dose-only effect, or another doubt; inactive means no such curve, though single readings can be large; an effect the other way counts as inactive or inconclusive. Potency means the concentration at half of the fitted maximal effect.

SMILES | FLuc modulator | ELG1 DNA repair | NPC1 promoter act | ELG1 genotox | SMN2 splice enh | Rab9 prom act
Cc1cc2oc(C(=O)Nc3nonc3C)c(C)c2cc1Cl | -6% | u | u | u | x | 3.5µM*
COc1ccc(C2=NCC(CSc3nccc(=O)[nH]3)S2)cc1 (configuration not stated) | 19µM* | u | 2% | 4% | 8% | -1%
Cc1ccccc1C(=O)Oc1cccc2c(O)cccc12 | u | 14% | 8% | -1% | x | 7%
Cc1ccc(OCC(=O)Nc2nonc2-c2ccc(C)c(C)c2)cc1C | -1% | x | x | x | x | x
CSc1ccccc1NC(=O)Nc1ccccc1 | u | u | 15% | u | 11% | 20%
O=C(CSc1ncccn1)Nc1ccc2c(c1)CCC2 | 21µM* | u | -5% | 4% | x | 23%
COc1ccc(C(=O)Nc2ccc(NC(=O)c3cccs3)cc2)cc1OC | 0% | x | x | x | -3% | x
Cc1ccc(CNC(=O)c2sc3nc(C)cc(C)c3c2-n2cccc2)cc1 | -4% | x | x | x | x | x
COCCn1c(C)cc(C(=O)CSc2cc(C)c3ccc(OC)cc3n2)c1C | 3µM* | -12% | 7% | 2% | x | 19%
COc1ccc(NC(=O)CSc2ccc3c(c2)OCCO3)cc1OC | -7% | -11% | -2% | -8% | x | 8%
O=C(NCCc1ccc(Cl)cc1)c1cccc(NC2=NC3CS(=O)(=O)CC3S2)c1 (configuration not stated) | 17µM* | 13% | -2% | 0% | x | 0%
COCCNC(=O)/C(C#N)=C/c1cccs1 | -10% | u | 11% | 12% | x | 17%
Cc1ccsc1/C=N/NC(=O)c1ccc(Cn2cc(Br)cn2)o1 | -15% | -8% | -1% | 0% | -4% | -3%
Cc1ccc(C(=O)OCC(=O)Nc2sccc2C(N)=O)cc1NC(=O)c1ccco1 | 1% | 8.2µM* | 1% | -29% | -11% | -7%
Cc1nnsc1C(=O)NNC(=O)c1ccc(C(F)(F)F)cc1 | 17µM* | u | 9% | 5% | x | 9%
COc1cccc(CNS(=O)(=O)c2c(C(=O)N3CCC(C)CC3)c(C)n(C)c2C)c1 | 1% | x | x | x | x | x
Oc1ccc(-c2cn3c(n2)SCC3)cc1 | u | u | 10% | 17% | 9% | 4%
Cc1noc(C)c1-c1ccc2ncnc(N(C)Cc3ccco3)c2c1 | x | x | x | x | 3.5µM* | x
COc1cccc2sc3ccc(C#CC4(N)CCCCC4)cc3c(=O)c12 | 19µM* | u | 24% | 11% | x | 21%
COc1ccc2oc(=Nc3ccccc3)c(-c3nc4ccccc4[nH]3)cc2c1 | 6µM* | u | u | 7.3µM* | 13µM* | u
Cc1ccccc1CN1C(=O)c2ccccc2Sc2ccc(C(=O)NC3CCCCC3)cc21 | -8% | x | x | x | x | x
O=[N+]([O-])c1cc(-c2cnc3ccccc3n2)ccc1Oc1ccc(F)cc1 | u | u | 19% | 5% | -23% | 17%
CCC(=O)C1=C(c2cccc([N+](=O)[O-])c2)N(C(=O)CC)n2c(nnc2C2CCCCC2)S1 | 0% | x | x | x | x | x
O=c1c(O)cc(C2Oc3cc(O)cc(O)c3CC2O)cc2c(C3Oc4cc(O)cc(O)c4CC3O)cc(O)c(O)c12 (configuration not stated) | x | x | x | x | -8% | x
CCOC(=O)c1[nH]c(C)c(CCC(=O)Nc2ccc(Br)c(C)c2)c1C | -10% | x | x | x | x | x
SMILES | FLuc modulator | ELG1 DNA repair | NPC1 promoter act | ELG1 genotox | SMN2 splice enh | Rab9 prom act
CCN(Cc1ccccc1)Cc1c(O)ccc2oc(C)c(C(=O)Nc3ccccc3C)c12 | -7% | x | x | x | -10% | x
COc1ccc(-c2cc(C(=O)Nc3cc(S(=O)(=O)N4CCOCC4)ccc3N3CCOCC3)c3ccccc3n2)cc1 | u | 4.1µM* | 2% | -14% | -16% | 13%
CCCCN(C)S(=O)(=O)c1cc(-c2cc(C)no2)ccc1C | -17% | x | x | x | x | x
COc1ccc(N(CC(=O)Nc2cccc(Cl)c2)S(=O)(=O)c2c(C)[nH]c(=O)[nH]c2=O)cc1 | u | x | x | x | -4% | x
Cc1ccc(N/C=C(/C#N)c2ccsc2)cc1C | 2.4µM* | x | x | x | 13µM* | x
COc1cc2nc(C3CCC3)nc(N3CCN(c4ccccc4OC)CC3)c2cc1OC | 1% | 12µM* | -12% | -12% | -19% | -3%
COc1ccc(NC(=O)c2cc3ccccc3cc2OC)cc1 | 3.4µM* | u | u | u | x | 29%
Cc1nnc(N2CCN(c3cccc(C(F)(F)F)c3)CC2)c2c1nnn2Cc1ccccc1 | -1% | x | x | x | -6% | x
CCOC(=O)C(=CNc1ccc(NC2=NCC(C)S2)cc1)C(=O)OCC (configuration not stated) | -5% | 6.5µM* | -1% | -11% | -1% | -5%
O=C(COc1ccccc1Br)NC(=O)NC1CCCC1 | 12µM* | u | 27% | u | x | 2.8µM*
COc1ccc(C(C)=O)cc1COC(=O)c1cnc(C)cn1 | -2% | -18% | -4% | 2% | 2.2µM* | -3%
COC(=O)N/N=C\c1c(C)nn(-c2ccccc2)c1Cl | 15µM* | u | u | u | u | u
CSc1ccccc1OCc1cc(C(=O)NCc2cccc(C)n2)no1 | 12µM* | u | 2.8µM* | u | x | 4µM*
O=C(OCC(=O)N1CCC(Cc2ccccc2)CC1)c1cccnc1Cl | x | -11% | x | -2% | x | x
c1ccc2nc3ccccc3nc2c1 | -14% | 2% | 6% | 0% | -7% | 21%
Cc1cc(C)n(-c2nc3ccccc3nc2Nc2cccc(C(F)(F)F)c2)n1 | 1% | x | x | x | 6% | x
Cc1ccc(NC(=O)c2nc[nH]c2C(=O)NCCCCCNC(=O)OC(C)(C)C)cc1 | 3% | 23µM* | -3% | -8% | x | -1%
Cc1ccc2oc3c(c(=O)c2c1)C(c1ccccc1F)N(c1ccccn1)C3=O (configuration not stated) | 1% | x | x | x | -2% | x
Cc1ccc(N=Nc2ccc3ccccc3c2O)cc1 | 0.24µM* | u | 0.56µM* | u | x | 2.5µM*
Cc1nc2ncnn2c(N2CCCC(C(=O)Nc3ccc4c(c3)CCC4)C2)c1C (configuration not stated) | -3% | 18µM* | -3% | -10% | -38% | -15%
O=C(CSc1n[nH]c(-c2ccccc2)n1)NCCc1ccccc1 | -16% | x | x | x | x | x
COCCN(CC(=O)Nc1cccc(C)c1C)C(=O)c1cc(-c2cccs2)nn1-c1ccccc1 | 7% | 13µM* | -3% | -4% | x | -15%
CCOC(=O)c1c(NC(=O)c2noc3c2CC(C(C)(C)C)CC3)sc2c1CCCC2 (configuration not stated) | -17% | x | x | x | -1% | x
O=C(C1CCC1)N1CCc2cc(S(=O)(=O)NCCc3ccccc3)ccc21 | -8% | x | x | x | -43% | x
COc1ccc(CCNc2nc(-c3ccc(O)cc3)cs2)cc1OC | 17µM* | 23µM* | 2% | 5% | x | 0%

Source: PubChem (National Center for Advancing Translational Sciences (NCATS))
